Source: PubChem BioAssay (NCI)
“And” between values parts separate entries of the source, which are not always exact repeats. Equal values may be shown once. About 83,000 compounds went through this panel and 20% of them were active in at least one assay; those are over-represented in the sample as a whole.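 48-hour exposure, single concentration, 96-well plates; percent growth endpoint where 0 means no net growth. Active: below 10.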 The source made the active and inactive calls.

Each compound was assayed on MDA-MB-468 breast (assay: NCI-60 one-dose screen, 48 h (100 = growth as untreated, 0 = no growth, -100 = all killed)). Settings: 10 µM unless noted.
With COc1cc(Cn2c(-c3ccccc3)cc3c2-c2oncc2CC3)cc(OC)c1 the growth was -21.4% (active).
With Cc1occc1-c1n[nH]c(=S)n1N1C(=O)CSC1=S the growth was 103% (inactive).
For CCOc1ccc(Nc2c3ccccc3nc3ccccc23)cc1, the growth was 102% (inactive) and -9.77% (active).
With Cc1ccc(Nc2ccc(O)c3c2C(=O)c2c(O)ccc(Nc4ccc(C)cc4)c2C3=O)cc1 the growth was 95.8% (inactive).
COc1cc2nccc(Oc3ccc(NC(=O)C4(C(=O)Nc5ccc(F)cc5)CC4)cc3)c2cc1OC was tested, and the growth was 33.6% (inactive).
In the case of C=C1C(=O)O[C@H]2[C@H]1CC/C(COC(=O)NCc1ccc(Cn3c(=O)sn(-c4ccc(OC)cc4)c3=O)cc1)=C\CC[C@@]1(C)O[C@@H]21, the growth was 17.9% (inactive).
COc1ccc(/C(C)=C(/c2ccc(OCCCN(C)C)cc2)c2ccc(OC(=O)c3ccccc3)cc2)cc1 was tested, and the growth was 94.9% (inactive).
In the case of CCCCCC(=O)OCc1ccccc1, the growth was 97.3% (inactive).
With O=C1OCC2=C1C(c1cccc([N+](=O)[O-])c1)c1cc3c(cc1N2CCO)CCC3 (stereo not given) the growth was 4.98% (active).
In the case of CCCCCCCCn1ccc2cc(NC(=O)CN=[N+]=[N-])ccc21, the growth was 105% (inactive).
CC(=O)NCC1c2c(n(C)c3c(Cl)c(Cl)ccc23)C(=O)NC1(C)C (stereo not given) was tested, and the growth was 109% (inactive).
In the case of CCOC(=O)c1ccc(-c2ccc3cc(OC)ccc3c2)nc1C, the growth was 119% (inactive).
With C/C(=N/O)c1ccc(NC(=O)Cn2nc(-c3ccc(Cl)cc3)nc2N)cc1 the growth was 100% (inactive).
In the case of CN1CCN(c2ccc(Nc3ncc(Cl)c(NC[C@@H]4CCCO4)n3)cc2)CC1, the growth was 30.7% (inactive).
In the case of COc1cc(-c2nn(C(C)(C)C)cc2-c2ccnc(NCCCNS(=O)(=O)c3ccc(Cl)cc3)n2)ccc1Cl, the growth was 63.7% (inactive).
N#CC1=C(N)Oc2ccc3ccccc3c2C1c1ccc([N+](=O)[O-])cc1 (stereo not given) was tested, and the growth was 66.7% (inactive).
CCOC(=O)C1=CN(C)C=C(C(=O)OCC)C1c1cc(Br)c(OCC)c(OC)c1 was tested, and the growth was 62.1% (inactive).
With CNc1cc(C(=O)O)nc(NC)n1 the growth was 95.5% (inactive).
With N#CC1=C(N)Oc2ccc3ccccc3c2C1c1ccccc1 (stereo not given) the growth was 12.7% (inactive).
With C[C@H](C(=O)N(CCc1ccc(Cl)c(Cl)c1)Cc1cncs1)[C@@H]1CC[C@H](C[C@H](C)n2cc(CN3CCC(c4ccc(Cl)cc4)CC3)nn2)O1 the growth was 90.3% (inactive).
CCOc1ccc(C(=O)O)cc1 was tested, and the growth was 83.4% (inactive).
In the case of CN1CCN(c2ccc(Nc3c4ccccc4nc4ccccc34)cc2)CC1, the growth was 102% (inactive).
Cc1ccccc1C(c1ccccc1)c1ccccc1C was tested, and the growth was 50.3% (inactive).
Cc1ncc(C(=O)Nc2ccc(CN3CCN(C)CC3)c(C(F)(F)F)c2)cc1C#Cc1cnc(N)cc1C#N was tested, and the growth was 68.2% (inactive).
COc1ccc(/C=N/NC(=O)c2c(N)nn(C)c2Nc2ccccc2)cc1Oc1ccccc1 was tested, and the growth was 66.6% (inactive).
In the case of COc1ccc(CC(C#N)c2ccc(Cl)cc2)cc1 (stereo not given), the growth was 24% (inactive).
N#CCCCCCn1c2ccccc2c2c3[nH]c(=O)[nH]c(=O)c3c3c4ccccc4n(CCCCCC#N)c3c21 was tested, and the growth was 69.7% (inactive).
In the case of N/C(=N\c1nc2ccccc2s1)NC(=O)Nc1ccccc1, the growth was 31.4% (inactive).
With COc1ccc(C(=O)c2cc(C)c(OC)c(C)c2)c(OC)c1OC(=O)C(Cl)Cl the growth was 11.4% (inactive).
For CC1=NC(=S)NC(c2ccccc2)/C1=C1/CC(c2ccccc2O)NN1 (stereo not given), the growth was 107% (inactive).
With COc1cc(/C=C2/C=C(c3ccccc3)N(CCc3ccc(S(N)(=O)=O)cc3)C2=O)cc(OC)c1OC the growth was 94.7% (inactive).
CCOc1nc(-c2ccco2)n2nc(-c3ccco3)cc2n1 was tested, and the growth was -5.05% (active).
With CC(=O)c1ccc(NS(=O)(=O)c2ccc([N+](=O)[O-])cc2)cc1 the growth was 98.9% (inactive).
In the case of COc1cc(-c2cc(-c3cc4c([nH]c5ccccc54)c(-c4cc(OC)c(OC)c(OC)c4)n3)cc(-c3ccccc3)n2)cc(OC)c1OC, the growth was 8.91% (active).
For Cc1cc(O)c(C(C)(C)C)cc1Sc1cc(C(C)(C)C)c(O)cc1C, the growth was 67.2% (inactive).
With C#Cc1cccc(Nc2ncnc3ccc(-c4cncc(NS(C)(=O)=O)c4)cc23)c1 the growth was -40.3% (active).
With O=C(Nc1ccc(Cl)cc1)c1cc(-c2ccc(F)cc2)c2sc(=O)[nH]c2n1 the growth was -8.3% (active).
O=CNCCc1ccccc1 was tested, and the growth was 97.8% (inactive).
In the case of Cc1ccccc1CNc1ccc(N2CCOCC2)cc1, the growth was 97.8% (inactive).
With CN(C)CCOC(=O)C(C)(C)C the growth was 98.9% (inactive).
